PubChem BioAssay AID2315 (National Center for Advancing Translational Sciences (NCATS), 2010)
The campaign covered roughly 290,000 compounds. About 27,000 (9.3%) were called active. For the sample, actives were picked, then their nearest neighbours and some compounds at random. Values without a mark were called inactive. Cut-off read from the data, not from the text of the source: active = inhibition mostly above about 28% (no sharp cut-off); inactive = mostly below about 43%.

Assay: A qHTS for Small Molecule Inhibitors of Shiga Toxin; note: 0% is about no effect
Details: Vero cells, Shiga toxin protein synthesis inhibition reporter; at 38.7 µM, active compounds read high

| SMILES | inhibition |
| --- | --- |
| O=C(Nc1ccc(Cl)cc1)OCc1cc(-c2ccccc2)on1 | 49.1% |
| Fc1cc(F)c2nc(N3CCOCC3)sc2c1 | 87.4% (active) |
| O=C(O)c1cccc2c1C(=O)N(C1CCCC1)C2 | -4.27% |
| CC1=C(C(N)=O)C(c2ccc(F)cc2)n2nc(CCCO)nc2N1 (stereo unspecified) | -5.77% |
| O=C(NCC(=O)N(Cc1cccs1)C(C(=O)NC1CCCCC1)c1ccco1)c1cccs1 (stereo unspecified) | 4.26% |
| CCOc1ccccc1OCCCNCc1ccccc1 | 8.72% |
| O=C(NCCCc1ccccc1)C1CCC(=O)N(CCc2ccc(Cl)cc2)C1 (stereo unspecified) | 35.2% (active) |
| COc1ccccc1Oc1ccc(N/C=C2/CCCC2=O)cc1 | 33.6% |
| O=C(/C=C/c1ccc2c(c1)OCCO2)c1ccc(O)cc1 | 56.9% (active) |
| C=CCn1c(CNS(=O)(=O)c2ccc(Br)cc2)nnc1SC | -6.56% |
| CN1CCNC(=O)C1CC(=O)NCCC1=CCCCC1 (stereo unspecified) | -5.56% |
| COc1cc(C(=O)NCCOC(=O)c2cccc(N(C)C)c2)cc(OC)c1OC | -2.34% |
| CN(C)c1ccc(CNC(=O)CN2C(=O)COc3ccc(S(=O)(=O)N4CCCC4)cc32)cc1 | -2.88% |
| COc1ccc(/C=N/OCC(=O)N(Cc2ccccc2)c2ccccc2C(=O)O)cc1 | -13.4% |
| COc1ccccc1N(CC(=O)Nc1ccccc1C(=O)N1CCCC1)S(C)(=O)=O | -2.57% |
| COc1ccc(NC(=O)COc2ccc(C(=O)c3ccc(F)cc3)cc2)cc1S(N)(=O)=O | -4.25% |
| O=C(CN1CCN(S(=O)(=O)c2ccc(Cl)s2)CC1)NCc1ccc(Cl)cc1 | 34.8% (active) |
| O=C(c1cc2c(s1)CCC2)N1CCN(c2ccccc2)CC1 | 44.1% |
| COC(=O)c1cccc(N2C(=O)C3C4C=CC(CC4)C3C2=O)c1 (stereo unspecified) | 0.962% |
| CC/C(=N\NC(=O)c1ccccc1O)c1c(O)n(Cc2ccccc2)c(=O)[nH]c1=O | 58.6% (active) |
| O=c1c2c(nc3n1CCCCC3)sc1c(O)cccc12 | 20.9% |
| CC(=O)Nc1ccc(S(=O)(=O)NC2Cc3ccccc3C2)cc1 | -3.63% |
| O=C(CN1C(=O)/C(=C\c2ccccc2F)SC1=S)Nc1nc2ccccc2s1 | 51.7% (active) |

| SMILES | inhibition |
| --- | --- |
| COc1ccc(N2CCN(C(=O)CSc3ncnc4c3cnn4-c3ccc(OC)cc3)CC2)cc1 | -9.91% |
| O=S(=O)(Nc1cccc(Oc2ccc(Cl)cc2)n1)c1ccc(F)cc1 | 1.95% |
| Cc1nc(C)c(-c2csc(NCCc3ccccc3)n2)s1 | 13.4% |
| COCc1cc(=O)n2[nH]c(C)c(-c3ccccc3)c2n1 | 8.24% |
| Cc1ccc(CSc2nnc(-c3cnccn3)n2C)cc1 | 36.7% |
| Cc1nn(CC(=O)Nc2ccc(F)cc2)c(=O)c2ccccc12 | -1.35% |
| O=C(Nc1ccc2c(c1)OCO2)C1CC(c2c(F)cccc2Cl)=NO1 (stereo unspecified) | 72.1% (active) |
| Cc1ccc(-n2nc3ccc(NC(=O)/C=C/c4ccco4)cc3n2)cc1C | 63.8% (active) |
| O=C(OCC(=O)N1CCCC1)c1ccco1 | 24.9% |
| COC(=O)c1ccc(N2CCOCC2)c(NC(=O)c2ccc3c(c2)OCCO3)c1 | 17.9% |
| NC(=O)CC(NC(=O)Cc1ccc(Br)cc1)c1ccc(NC2CC3CCC2C3)c([N+](=O)[O-])c1 (stereo unspecified) | 60% |
| CCCCNC(=O)Nc1c(C)cc(SC#N)cc1C | 12.6% |
| COc1ccc(N(CC(=O)NCc2ccc(F)cc2)C(=O)CCC(=O)Nc2nccs2)cc1 | -15.4% |
| O=C1c2ccccc2S(=O)(=O)N1Cc1c(F)cccc1Cl | -12.9% |
| O=C(Nc1cc(C(F)(F)F)ccc1Cl)c1cc(C2CC2)on1 | -4.26% |
| Cc1cc(C)cc(N(CC(=O)NC2CCCC2)C(=O)CCC(=O)Nc2cc(C)on2)c1 | -3.5% |
| CCOC(=O)C1(CCOC)CCN(Cc2ccc(C(=O)OC)cc2)CC1 | 74.5% (active) |
| COCCNC(=S)c1ccc(OC)cc1 | 13% |
| COc1ccc(/C=C2\SC(=N)N(c3ccc(F)cc3)C2=O)cc1 | -5.41% |
| COc1ccc(/C=N/NC(=O)c2ccc(Cl)cc2)cc1COC(C)=O | -2.77% |
| Cc1cc(-c2nnc(SCC(=O)Nc3ccc(F)cc3)n2N)n[nH]1 | 12.4% |
| COc1ccc(CNc2c(CO)cnc3c2cnn3C)cc1 | -11.4% |
| CCN(CC)CCNC(=O)CCCCCn1c(=O)[nH]c2cc(C(=O)OC)ccc2c1=O | 11.7% |
